The values below come from PubChem BioAssay (NCATS).

Results filed as inconclusive are left out. Activity calls are given as the source filed them. Calls come from the whole dose curve; as a rule, active = well fitted curve in the direction sought with a large enough effect; inconclusive = small, poorly fitted or top-dose-only effect, or another doubt; inactive = no such curve, though single readings can be large; an effect the other way counts as inactive or inconclusive.

One experiment deals with 7G8. In words: qHTS profiling for inhibitors of Plasmodium falciparum proliferation (AID 504749). Note: nearly all actives have a fitted effect of over 60% in size. As to conditions: P. falciparum in erythrocytes, SYBR Green DNA, 72 h; series mostly up to 28.7 µM. An outline of the steps:
(§1)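 Infected RBCs, 0.3% parasitemia/2.5% Hct final; cpd 72 h, 37 C, 5% CO2; lysis buffer with saponin/triton/SYBR Green I, o/n RT dark; FI 485/535; norm. to artemisinin (0.29 uM) and DMSO.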
(Quantitative high-throughput screening tests each substance at several concentrations.)

The next experiment has as its system CP191. The description is as above. To be noted: P. falciparum in erythrocytes, SYBR Green DNA, 72 h; series mostly up to 28.7 µM. An outline of the steps: as §1
The next experiment deals with CP262. Described as above. To be noted: P. falciparum in erythrocytes, SYBR Green DNA, 72 h; series mostly up to 28.7 µM. An outline of the steps: as §1
Another experiment relates to CP265. Described as above. To be noted: P. falciparum in erythrocytes, SYBR Green DNA, 72 h; series mostly up to 28.7 µM. An outline of the steps:
as §1

The next experiment has as its system CP305. Described as above. To be noted: P. falciparum in erythrocytes, SYBR Green DNA, 72 h; series mostly up to 28.7 µM. An outline of the steps: as §1
Another experiment deals with CP315. The experiment is described as above. To be noted: P. falciparum in erythrocytes, SYBR Green DNA, 72 h; series mostly up to 28.7 µM. An outline of the steps:
as §1

The test system of the next experiment is CP329. Described as above. To be noted: P. falciparum in erythrocytes, SYBR Green DNA, 72 h; series mostly up to 28.7 µM. An outline of the steps: as §1
The next experiment deals with CP335. Described as above. To be noted: P. falciparum in erythrocytes, SYBR Green DNA, 72 h; series mostly up to 28.7 µM. An outline of the steps: as §1
A further experiment deals with PC15. The experiment is described as above. As to conditions: P. falciparum in erythrocytes, SYBR Green DNA, 72 h; series mostly up to 28.7 µM. An outline of the steps:
as §1

In a further experiment the test system is W2. The experiment is described as above. As to conditions: P. falciparum in erythrocytes, SYBR Green DNA, 72 h; series mostly up to 28.7 µM. An outline of the steps:
as §1

A short description of experiment [1]: Cell Viability - LYMP2-007 (AID 979).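 Note: cells exposed to compound for 24 h before reading; nearly all actives have a fitted effect of over 60% in size.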 To be noted: LYMP2-007 lymphoblastoid cell viability; series mostly up to 92.2 µM. An outline of the steps: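 Human lymphoblastoid LYMP2-007 cells (2500/well) preincubated 5 h at 37 C, then treated 24 h at 37 C in complete medium. Viability by CellTiter-Glo ATP luminescence after 30 min at room temperature; AC50 from Hill fits.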

A short description of experiment [2]: Cell Viability - LYMP2-010 (AID 981). Note: nearly all actives have a fitted effect of over 55% in size. As to conditions: LYMP2-010 lymphoblastoid cell viability, qHTS; series mostly up to 92.2 µM. An outline of the steps: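 Human lymphoblastoid LYMP2-010 cells (2500/well) treated 24 h at 37 C in complete medium; viability read as intracellular ATP by CellTiter-Glo luminescence. AC50 from Hill fits of concentration-response data; tetraoctylammonium bromide positive control.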

The nature of experiment [3]: Cell Viability - LYMP2-012 (AID 982).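 Note: cellular ATP by luciferase luminescence where a drop means cytotoxicity; cells exposed to compound for one day before reading; nearly all actives have a fitted effect of over 55% in size.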 As to conditions: LYMP2-012 lymphoblastoid cell viability qHTS; series mostly up to 92.2 µM.
The nature of experiment [4]: Cell Viability - LYMP2-014 (AID 983). Note: nearly all actives have a fitted effect of over 50% in size. As to conditions: LYMP2-014 lymphoblastoid cells, viability qHTS; series mostly up to 92.2 µM. An outline of the steps:
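LYMP2-014 human lymphoblastoid cells, 2500/well, treated 24 h at 37 C in complete medium; viability by CellTiter-Glo ATP luminescence after 30 min at room temperature. AC50 from Hill fits of qHTS concentration-response; tetraoctylammonium bromide positive control.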

Experiment [5] is described as follows: Cell Viability - LYMP2-018 (AID 985).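 Note: compound exposure lasted 24 hr at 37 °C; nearly all actives have a fitted effect of over 50% in size.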 To be noted: LYMP2-018 lymphoblastoid cells, viability (qHTS); series mostly up to 92.2 µM. An outline of the steps:
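Human lymphoblastoid LYMP2-018 cells, 2500/well, settled 5 hr at 37 C then exposed to compound 24 hr at 37 C; intracellular ATP measured by CellTiter-Glo luminescence. AC50 from Hill-equation concentration-response fits.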

A short description of experiment [6]: Cell Viability - LYMP2-020 (AID 986). Note: nearly all actives have a fitted effect of over 55% in size. To be noted: series mostly up to 92.2 µM. An outline of the steps: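 Human lymphoblastoid LYMP2-020 cells (2500/well) preincubated 5 h at 37 C, then treated 24 h at 37 C. Viability measured as intracellular ATP by CellTiter-Glo luminescence after 30 min at room temperature; AC50 from Hill fits.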
Experiment [7] in a line: Cell Viability - LYMP2-022 (AID 987). Note: nearly all actives have a fitted effect of over 55% in size. To be noted: LYMP2-022 lymphoblastoid cell viability; series mostly up to 92.2 µM. An outline of the steps:
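LYMP2-022 lymphoblastoid cells (2500/well, complete medium) were treated with compounds for 24 hours at 37 C; intracellular ATP was then read by CellTiter-Glo luminescence after 30 min at room temperature. AC50 values were derived from Hill-equation fits.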

Experiment [8] can be described thus: Cell Viability - LYMP2-024 (AID 988). Note: nearly all actives have a fitted effect of over 60% in size. As to conditions: LYMP2-024 lymphoblastoid cell viability; series mostly up to 92.2 µM. An outline of the steps: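 Human lymphoblastoid LYMP2-024 cells (2500/well) rested 5 hr, then treated with compound for 24 hr at 37 C in complete medium. Viability was measured as intracellular ATP by CellTiter-Glo luminescence. AC50 values came from Hill-equation fits.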

Experiment [9] can be described thus: Cell Viability - LYMP2-026 (AID 989). Note: nearly all actives have a fitted effect of over 50% in size. As to conditions: LYMP2-026 lymphoblastoid cell viability, qHTS; series mostly up to 92.2 µM. An outline of the steps:
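Human lymphoblastoid LYMP2-026 cells, 2500/well, exposed to compound 24 h at 37 C in complete medium. Viability as intracellular ATP by CellTiter-Glo luminescence; AC50 from Hill fits of qHTS concentration-response.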

Experiment [10] can be described thus: Cell Viability - LYMP1-002 - Assay at 24 hr (AID 993). As to conditions: LYMP1-002 lymphoblastoid cells viability; series mostly up to 92.2 µM. An outline of the steps: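 Human lymphoblastoid LYMP1-002 cells (2500/well) treated 24 h at 37 °C; viability as intracellular ATP by CellTiter-Glo luminescence. Tetraoctylammonium bromide as positive control; AC50 from Hill-equation fits of qHTS concentration-response.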
Potency is the fitted concentration of half-maximal effect.

Consider `CO/N=C(/C(=O)N[C@@H]1C(=O)N2C(C(=O)O)=CCS[C@H]12)c1csc(N)n1`, for which the Potency result in the experiment on 7G8, with CP191, in the experiment on CP262, in the experiment on CP265, in the experiment on CP305 and in the experiment with CP315 was “inactive” each time. Besides, the Potency result in the experiment on CP329, in the experiment on CP335, in the experiment on PC15 and in the experiment on W2 was “inactive” in each case.
In the case of `C/C=C\c1ccc(OC)cc1`, the Potency entry in experiment [1], in experiment [2], in [3], in experiment [4], in experiment [5] and in experiment [6] was “inactive” in each case. The Potency result (in experiment [7]; in experiment [8]; in experiment [9]; in experiment [10]; with 7G8; in the experiment on CP191) was “inactive” in each case. For the same compound, the Potency entry with CP262, in the experiment on CP265, in the experiment with CP305, with CP315, in the experiment on CP329 and in the experiment with CP335 was “inactive” throughout. The Potency entry with PC15 and in the experiment on W2 was “inactive” throughout.
With `Cc1cccc([N+](=O)[O-])c1C`, the Potency result in experiment [1], in experiment [2], in [3], in [4], in experiment [5] and in experiment [6] was “inactive” in each case. Also, the Potency entry in experiment [7], in experiment [8], in experiment [9] and in [10] was “inactive” each time.
With `CN1CC[C@H](CN2c3ccccc3Sc3ccccc32)C1`, the Potency in the experiment with 7G8 is 1.41 µM (active); in the experiment with CP191, 10 µM (active); with CP265 it was 11.2 µM (active); in the experiment with CP305 it was 15.1 µM (active); with PC15, 11.2 µM (active); with W2 it was 1.9 µM (active). Further, the Potency result in the experiment on CP262, in the experiment with CP315 and with CP329 was “inactive” each time.
With `O[C@@H]([C@H](O)[C@@H](O)CBr)[C@@H](O)CBr`, the Potency entry in experiment [1], in experiment [2], in experiment [3], in [4], in [5] and in experiment [6] was “inactive” throughout. The Potency entry in experiment [7], in experiment [8], in experiment [9] and in experiment [10] was “inactive” throughout.
On to `CC1(C)CC(N=C=O)CC(C)(CN=C=O)C1` (configuration not stated), for which the Potency result in [1], in [2], in experiment [3], in experiment [4], in experiment [5] and in experiment [6] was “inactive” throughout. For the same compound, the Potency result in [7], in [8], in experiment [9] and in experiment [10] was “inactive” each time.
In the case of `CCC(O)OC(O)CC` (configuration not stated), the Potency entry in [1], in experiment [2], in experiment [3], in experiment [4], in experiment [5] and in experiment [6] was “inactive” throughout. The Potency result in experiment [7], in experiment [8], in experiment [9] and in experiment [10] was “inactive” each time.
For the compound `O=C1c2ccccc2C(=O)C1c1ccc2ccccc2n1`, the Potency in experiment [1] is 39.8 µM (active). Besides, the Potency entry in experiment [2], in experiment [3], in [4], in experiment [5], in experiment [6] and in experiment [7] was “inactive” in each case. Also, the Potency result in [8], in [9] and in experiment [10] was “inactive” in each case.
In the case of `NC1=NC(S)C2N=CN=C2N1` (configuration not stated), the Potency is 15.8 µM (active) in experiment [1]; 12.6 µM (active) in experiment [2]; 7.94 µM (active) in [3]; 15.8 µM (active) in [4]; 7.94 µM (active) in experiment [5]; 10 µM (active) in experiment [6]. Moreover, the Potency in [7] is 12.6 µM (active); in experiment [8] it was 12.6 µM (active); in experiment [9], 12.6 µM (active); in experiment [10] it was 10 µM (active). Further, the Potency entry in the experiment with CP262, in the experiment with CP265, in the experiment on CP305, in the experiment on CP315, in the experiment with CP329 and in the experiment on CP335 was “inactive” in each case. Besides, the Potency result in the experiment on PC15 and with W2 was “inactive” in each case.
